A word on the % Inhibition: it is the change of the read-out against control, counted positive when it falls.

Each structure is given as a SMILES string. Out of some 150,000 compounds screened, about 540 (0.36%) showed an effect of 50% or more. Shown is part of a subset that was picked to be rich in strong results.

The subject of this assay is Plasmodium falciparum. Kind of assay: Primary screen in NF54 nanoGlo assay, in single point, at 2uM, 72h; a lower Z score goes with more inhibition. Format: functional, Erythrocyte. The following applies: timepoint 72 hour.
Regarding `Cc1cc(NC(=O)C2CCC(C3CC3)CC2)n2ncnc2n1` (stereo unspecified), the “% Inhibition” value was -7% and the Z score was 0.83.
For `Cc1ccsc1CNc1ccccc1C(=O)NCc1ncc[nH]1`, in that order: 2% and -0.38.
As for `Cc1nn(C)cc1CN(Cc1ccncc1)C1CCCCC1`, the “% Inhibition” value is recorded as 8% and the Z score worked out at -1.12.
For `c1ccc(C(c2ccccc2)N2CCN(c3nn4cnnc4c4ccccc34)CC2)cc1`, in that order: 81% and -11.8.
With `CCOC(=O)Nc1nc(C)c(-c2nc3ccccc3c(=O)n2-c2ccc(OC)cc2)s1`, the “% Inhibition” value is 37% and the Z score came out at 0.52.
The matching figures for `CC(C)CC(=O)N(Cc1nccn1Cc1ccc(Cl)cc1Cl)CC1CC1`: -8% and 0.76.
As for `Cc1ccc(S(=O)(=O)N2CCN(C(=O)NCc3nccn3C)CC2)cc1`, the “% Inhibition” value is listed as -12% and the Z score was 2.31.
With `CCN(C(=O)c1cc(N)ccc1Cl)C(C)C`, the “% Inhibition” value is on record as 6% and the Z score is -0.81.
The matching figures for `CC1=C[C@@H](c2ccc(Cl)cc2)n2nc(NC(=O)c3ccccc3)nc2N1`: -6% and 1.14.
For `CCN(C(=O)COc1cccc(C)c1)[C@H](c1ccc(C)cc1)c1c[nH]c2ccccc12`, in that order: 6% and -0.77.
The matching figures for `Cc1ccc2c(C(=O)N3CCCCC3)cc(-c3cncnc3)nc2c1C`: 3% and -0.37.
As to `NC(=O)C[C@H]1CCN(c2nc(-c3ccccn3)nc3c2CCC3)C1`, the “% Inhibition” value is given as -8% and the Z score is recorded as 1.56.
`COc1ccc(-n2c(CN3CCCC3)n[nH]c2=O)c(C)c1`: the “% Inhibition” value is given as -9% and the Z score was 0.87.
The matching figures for `Cc1cc(C(=O)N2CCOC3(CCS(=O)(=O)CC3)C2)c(C)s1`: -13% and 1.28.
The matching figures for `N#CCc1ncc(CCN2C(=O)c3ccccc3C2=O)s1`: 51% and -6.59.
The matching figures for `C=CCN1C(=O)OC(C)(CCC=C(C)C)C1(C)O` (stereo unspecified): 76% and -1.64.
For `CN1CC[C@H](N(C)C(=O)c2ccc(-c3ccc4c(=O)[nH]ccc4c3)cc2)C1`, the “% Inhibition” value is -4% and the Z score was found to be 0.47.
The matching figures for `CO[C@@H](C)C(=O)N(Cc1ncc[nH]1)c1cncc(Br)c1`: 2% and -0.29.
The matching figures for `Cc1cnn(CCCNC(=O)C[C@H]2COCCN2Cc2ccc(C)o2)c1`: -20% and 2.24.
For `CC1CCCN(C(=O)C2CCC2)C1CN` (stereo unspecified), in that order: -3% and 0.43.
As for `O=S(=O)(c1cccs1)N1CC[C@H](n2ccnn2)C1`, the “% Inhibition” value is -9% and the Z score was 1.54.
For `O=C(Nc1ccc(-c2onc3c2CCCC3)cc1)c1c(Cl)cc(Cl)cc1Cl`, in that order: -2% and 0.3.
For `Cc1cc(N2C[C@H]3CC[C@@H](C2)[C@H]3N(C)C)nc(Nc2cccc(O)c2)n1`, the “% Inhibition” value turned out to be 77% and the Z score is -8.01.
On to `O=C(Nc1cccc2ccccc12)C1CCN(c2cc(-c3ccc(F)cc3)ncn2)CC1`, for which the “% Inhibition” value is -2% and the Z score turned out to be 0.24.
Take `Cc1nc2ccccn2c(=O)c1CCN[C@@H](C)c1cccc(-n2cccn2)c1`: the “% Inhibition” value was 0% and the Z score was 0.05.
In the case of `CCc1ncc(NC(=O)c2coc(-c3ccccc3)n2)cn1`, the “% Inhibition” value worked out at -21% and the Z score is given as 2.66.
For the compound `Cc1nn(C(C)(C)C)c2nc(C3CC3)cc(C(=O)N3CCN(c4ccccc4)CC3)c12`, the “% Inhibition” value stood at 7% and the Z score was -1.07.
In the case of `COc1ccc(-[n+]2c(-c3ccccc3)cn3c2CCC3)cc1`, the “% Inhibition” value stood at 79% and the Z score is -11.37.
For `CC(=O)N1CCC(C(NC(=O)c2cccs2)C(=O)N2CCCCC2C)CC1` (stereo unspecified), in that order: 4% and -0.78.
For `CC(C)Oc1ccc(-c2cc(C(F)(F)F)n3nc(-c4ccccc4)c(-c4ccccc4)c3n2)cc1`, in that order: -15% and 1.87.
`CCc1cc(C(=O)N2CCN(C/C=C/c3ccccc3)CC2)cc(=O)[nH]1`: the “% Inhibition” value is reported as 0% and the Z score is 0.04.
Turning to `Cn1nc(C(=O)NC2CCN(Cc3ccccc3)CC2)c2ccccc2c1=O`, the “% Inhibition” value came out at 34% and the Z score is given as -3.81.
The matching figures for `Clc1ccc(C[n+]2ccc(-c3nc4ccccc4o3)cc2)c(Cl)c1`: 79% and -11.4.
For the compound `O=C(CCc1conc1-c1cccc(F)c1)NC1CC1`, the “% Inhibition” value is on record as -8% and the Z score came to 1.59.
As for `COc1ccc2cc(C(=O)NCc3ccnc(Oc4ccccc4)c3)[nH]c2c1`, the “% Inhibition” value came to -7% and the Z score is 1.13.
The matching figures for `Cc1cc(C)c2nc(N3CCC(C(=O)NC4CCCCCC4)CC3)sc2c1`: -8% and 1.22.
For `CC1=Nc2ccccc2C12CCN(C(=O)Nc1cncc(F)c1)CC2`, in that order: 11% and -1.44.
For `COc1ccc(NC(=O)C2(N(Cc3ccccc3)C(=O)Cn3nnc4ccccc43)CCCCC2)cc1`, in that order: 44% and -1.28.
Regarding `CC(C(=O)Nc1ccc(Cl)cn1)N1CCCC(c2ccn[nH]2)C1` (stereo unspecified), the “% Inhibition” value was 5% and the Z score was -0.83.
For `CN(Cc1ccc(-c2ccccc2)cc1)c1cc([C@H]2C[C@@H](N)C2)nc(N)n1`, the “% Inhibition” value is listed as 64% and the Z score is -8.85.
Turning to `CC1=CN(c2ccc(Br)cc2)C(=O)N(c2ccccc2)N=C1C`, the “% Inhibition” value came to -45% and the Z score is given as 5.24.
The matching figures for `CNC(=O)c1[nH]nc2c1CN(CC(=O)Nc1cccc(C)c1C)CC2`: -5% and 0.76.
Turning to `CC1(C)[C@H]2CC=C(CCNc3nc(-c4ccncc4)nc4c3CNC4)[C@@H]1C2`, the “% Inhibition” value is listed as 0% and the Z score is -0.03.
For `O=C(NCCN1CCCC1)c1ccc(-c2c(-c3ccc(F)cc3)ncn2C2CCCC2)o1`, in that order: 5% and -0.8.
In the case of `Cc1ccc(C2=C[C@@H](c3ccc(C)cc3)n3nc(NC(=O)c4cccc(Cl)c4)nc3N2)cc1`, the “% Inhibition” value is recorded as 16% and the Z score stood at -2.03.
As to `CCOc1ccc(-c2noc([C@@H]3Cc4ccccc4N3C(C)=O)n2)cc1Cl`, the “% Inhibition” value is 19% and the Z score is given as -2.19.
The matching figures for `CN1CCC[C@@H]1CCNC1CCN(c2ccc3c(c2)CCC3)CC1`: 21% and -2.96.
`Cc1cc(F)cc(NC(=O)N2CCCN(C(=O)C(F)(F)F)CC2)c1`: the “% Inhibition” value is -11% and the Z score was determined as 1.45.
On to `C[C@H](CCO)NCc1sccc1Cl`, for which the “% Inhibition” value is listed as 5% and the Z score worked out at -0.62.
For the compound `CCC1=C(c2ccc(C)cc2)S(=O)(=O)N=C1N1CCC(C(=O)NCCCc2ccccc2)CC1`, the “% Inhibition” value is -9% and the Z score is 1.6.
With `O=C(c1n[nH]c2c1CCCCCC2)N1CCC(c2nc(C3CCOCC3)no2)CC1`, the “% Inhibition” value is -3% and the Z score is reported as 0.4.
For `C[C@H](NC(=O)c1ccccc1)C(=O)NCC1(N2CCOCC2)CCCCC1`, in that order: -4% and 0.39.
Take `FC(F)(F)c1ccc(-c2nc(CN(Cc3ccccc3)Cc3ccccc3)cs2)cc1`: the “% Inhibition” value stood at 0% and the Z score is 0.08.
For `COCCN1CCC(CN(Cc2ccncc2)Cc2nc3ccc(F)cc3[nH]2)CC1`, in that order: 0% and 0.04.
As for `FC(F)(F)C1CN(c2nc(-c3ccccn3)nc3c2CCC3)C1`, the “% Inhibition” value is given as 75% and the Z score is -13.36.
For `O=C(CCc1ccc(Cl)c(F)c1)N1CC(N2CCc3ccccc3C2)C1`, in that order: -9% and 1.44.
For `Fc1ccc(-c2nc3c(cnn3C3CCCC3)[nH]2)cc1`, in that order: -6% and 0.81.
As for `Cc1ccc[n+](CC2OCc3ccccc3CO2)c1`, the “% Inhibition” value was 5% and the Z score amounted to -0.68.
Consider `Cc1cccc(CNC(=O)[C@H]2CCN(c3cn[nH]c(=O)c3)C2)c1`, for which the “% Inhibition” value is -12% and the Z score amounted to 1.58.
The matching figures for `Cc1cccc(Cc2c(C)nn(-c3nc(C)cc(C)n3)c2O)c1`: 36% and 2.2.
The matching figures for `C[C@@H](C(=O)Nc1nccs1)N1CCCC1`: -4% and 0.56.
For `CN1CCC(N2CCN(Cc3ccc4cc(O)ccc4c3)CC2)CC1`, in that order: 90% and -8.27.
With `COc1ccc2c(c1)C1(CC1)CN(C(=O)Nc1ccnnc1C)C2`, the “% Inhibition” value is on record as -11% and the Z score is 2.25.
For `NC(=NCc1cccc2cccnc12)N1CCN(c2nccs2)CC1`, in that order: 57% and -10.38.
The matching figures for `COc1cccc(CNS(=O)(=O)c2cc(-c3c(C)nn4c3NC(=O)CCC4=O)ccc2OC)c1`: 2% and -0.21.
Take `O=C(O)c1cccc(CN2CCc3nc(C4CC4)ncc3C2)c1`: the “% Inhibition” value was -13% and the Z score turned out to be 1.45.
The matching figures for `CC(C)c1ccc2ncnc(N[C@H]3CCc4[nH]cnc4C3)c2c1`: 96% and -17.94.
For `CCn1nc(-c2ccc(OC)cc2F)cc1C(=O)NCCN1CCCCC1`, in that order: -17% and 2.1.
Take `c1cc(-c2nc3ccccc3o2)cc(-c2nc3ccccc3o2)c1`: the “% Inhibition” value was -13% and the Z score amounted to 2.52.
The matching figures for `Oc1ccc2cc(CN3CCC[C@H](CN4CCCC4)C3)ccc2c1`: 97% and -3.
The matching figures for `O=C(Nc1cccc2c1CCCC2)c1cccc(S(=O)(=O)N2CCCCC2)c1`: -16% and 1.73.
Regarding `Cc1ccsc1-c1noc([C@@H]2COCCN2C)n1`, the “% Inhibition” value is listed as 87% and the Z score is given as -14.98.
Consider `COC1CCC(CCNCc2ccccc2)CC1` (stereo unspecified), for which the “% Inhibition” value is on record as -15% and the Z score stood at 2.25.
For `CCc1nnc(NCC(C)(C)CCS(C)(=O)=O)c(C#N)c1CC`, in that order: 2% and -0.31.
Take `COc1ncc(C(=O)NCCCn2ccnc2)cn1`: the “% Inhibition” value is listed as -14% and the Z score is listed as 1.29.
On to `COCCNC(=O)[C@@H](C)[C@@H]1CC[C@@]2(C)CC[C@H](NC(=O)CC(C)(C)C)[C@@H](C)[C@@H]2[C@H]1O`, for which the “% Inhibition” value is given as 31% and the Z score turned out to be -3.58.
For `COC(=O)Nc1nc(-c2ccccc2)c(-c2nc3ccccc3c(=O)n2-c2ccc(OC)cc2)s1`, in that order: 51% and -6.56.
For `FC(F)(F)c1cccc(Nc2c3ccccc3nc3ccccc23)c1`, in that order: 10% and -0.85.
As to `O=C(NCc1c(F)cccc1Cl)c1cnc(-c2cccnc2)nc1`, the “% Inhibition” value was -19% and the Z score is on record as 1.75.
In the case of `O=C(c1nnn(-c2ccccc2Cl)c1-c1cccnc1)N1CCC(Cc2ccccc2)CC1`, the “% Inhibition” value was 40% and the Z score was -5.19.
In the case of `COc1ccc2c(c1)[n+](CC(=O)c1ccc(-c3ccc(Br)cc3)cc1)c(CO)n2C`, the “% Inhibition” value came out at 70% and the Z score is -5.57.
For `COc1ccc(OC)c2c(/C=C/c3c[nH]c4ccccc34)ccnc12`, the “% Inhibition” value is on record as -8% and the Z score was 0.9.
For `Cc1ccc2[nH]c(-c3cc4n(n3)CCN(C(=O)N3CCN(C)CC3)C4)nc2c1`, in that order: -6% and 0.7.

Source of the values: ChEMBL document CHEMBL4888484, “Replenishing the malaria drug discovery pipeline: Screening and hit evaluation of the MMV Hit Generation Library 1 (HGL1) against asexual blood stage Plasmodium falciparum ,using a nano luciferase reporter read-out” (2022).
